B1: chr7:140404665:140404666:+_ENSG00000090266_ENST00000247866|hu_hu|hu_hu_hu_mus_False|8_88 (ssRNA)
RNA: GGGAGUUCUACAGUCCGACGAUCUGCUCCUACUCGUCCAGAGAGUUUACACCUUCAGUCCUCGUCAUCAGGAGGGAUUCCCAGUUCUUCAUCUGUCCACUGUGAAGGAUCUGGAUAUGAAAAGUGACCCAGCACCUCAUCCGACAACAGAGGAUUGAGCAUCA
B2: chr18:67804014:67804015:+_ENSMUSG00000024537_ENSMUST00000025418|mus_mus|motif|central (ssRNA)
RNA: GGGAGUUCUACAGUCCGACGAUCGCAAUCAGUAUAGAAAUAACCAAUCUUACACAUGUUCAGUGUAGAAAUAAUCAGAUCGGUUGCAAGCUGGCCAACAUUUCCAACGGAUACUGCUGGCAUCAGGAGUGUAAAGUUCGUUAGCAACAGAGGAUUGAGCAUCA
B3: chr4:140556289:140556290:+_ENSMUSG00000036622_ENSMUST00000037055|mus_mus|mus_mus_mus_hu_False|48_48 (ssRNA)
RNA: GGGAGUUCUACAGUCCGACGAUCGAUGGAGCUCACCAGGCCCCCUUUUGCCGUGCAGAACCCUGUGCGGGUCACCACUGCCAGGACACGGGGUCCCACAUAGGCCCGGGCCUGCAAGAUGAGGGUCCCGCAGAAGAGUGUGUGCAACAGAGGAUUGAGCAUCA
B4: 134094901_134095021_423_5pUTR_ENSG00000151502_ENST00000281187|human|control|control (ssRNA)
RNA: GGGAGUUCUACAGUCCGACGAUCCUCAUCGCACCGCCGGGCCGGGCGGGUCUCGGUAAGGACCGCUCCCUCGCACCGGGGCGCGGGCUGCCCUAGGUAAAGAAGGCCAGAGGGCCCGAUGCGCGAGCGCGCUCGGCCGCCGCGCAACAGAGGAUUGAGCAUCA
B5: chr14:63765801:63765802:-_ENSMUSG00000021273_ENSMUST00000054963|mus_mus|motif|central (ssRNA)
RNA: GGGAGUUCUACAGUCCGACGAUCCUGCUUGGUUUUGCUUGAUGAUGGGUCUGAGUUGGGGAUCCGGUGAUAAAUCUCUUCGGUGUACUGGUAUAUGAUAGCUUUGACGGCAGGCAUGUUGGUGGCAUCCAUCAUGAGGGUGACCAACAGAGGAUUGAGCAUCA
B6: 46153067_46153187_242_5pUTR_ENSG00000159596_ENST00000372025|human|control|control (ssRNA)
RNA: GGGAGUUCUACAGUCCGACGAUCGAUAAAACUGAAGACAUGUAGUAGGAGAUCUCAGGGGCCCACGCCGGCCAGUCCCUCCAAUCCUCCGGAUUCUAGGUAGUCUAGCUUCCUGGUUGCCAGCCAUUACACGGUUUAGCUUUCCAACAGAGGAUUGAGCAUCA
B7: chr7:54825262:54825263:-_ENSG00000132432_ENST00000352861|hu_hu|hu_hu_hu_mus_False|48_58 (ssRNA)
RNA: GGGAGUUCUACAGUCCGACGAUCCUGCCGGCUGGGCUCCACAAACUGCAUUACCUGAUCCAUGUUUGUUGGAUGGCACACCUAAAAUGCCAGGGACCGUAGCUCAGGAGAGAACCGAGCCCAACGGAACCGGAAGCUGGCAACCAACAGAGGAUUGAGCAUCA
B8: chr2:48026839:48026840:+_ENSG00000116062_ENST00000540021|hu_hu|hu_hu_hu_mus_False|1_48 (ssRNA)
RNA: GGGAGUUCUACAGUCCGACGAUCAUAGUGAGCCACUAGCGUCCUAAAUCUGGAACAGUGGCGGUCAUCCGAAAACUGGCCGAUGAAAAACUUUCCCAGUGAAGUGUCCACAAAGCAAACACCAUACACACGAGUGUGGCCAGACAACAGAGGAUUGAGCAUCA
B9: 133975328_133975448_5492_3pUTR_ENSG00000205060_ENST00000378509|human|control|control (ssRNA)
RNA: GGGAGUUCUACAGUCCGACGAUCUCUCCCAUUCCAGCUUGGUACACACUGAACACAUUUGAGGCUUAUGACUGGUUCUUUUACUUACAAAUAUUGUUUAGACACAUUUUCAAAUGUCACACCAAUCAAUAAUAAUAAGGAAUGCAACAGAGGAUUGAGCAUCA
B10: 62642993_62643113_3073_3pUTR_ENSMUSG00000032244_ENSMUST00000034775|mouse|control|control (ssRNA)
RNA: GGGAGUUCUACAGUCCGACGAUCCAUAUGUGUCCUCAUUCCUUUUCAUCUUACACCUAAUUAGGGAGACACCAAUGCCCUAUGGAAAGGCAGUUUCCAAUUUUUAAAGAUACAACACACAAGGACAGGGCUAGAAAAGGACGACAACAGAGGAUUGAGCAUCA
B11: 243667512_243667632_2619_3pUTR_ENSG00000117020_ENST00000366539|human|control|control (ssRNA)
RNA: GGGAGUUCUACAGUCCGACGAUCUUCUCAUCACUAAAAAAUAAAUACUACUGCAAUAUAAACAAAAUCAUAAAAGGACAUUCAAAGUUUCAACAUCUGAGAAAAAGCUAAUUCACGUAGAACUGAAAGUAAAAAAUUAAAUAACAACAGAGGAUUGAGCAUCA
B12: 120959283_120959403_3001_3pUTR_ENSG00000154114_ENST00000422003|human|control|control (ssRNA)
RNA: GGGAGUUCUACAGUCCGACGAUCUGAAGAAUUUACAAGUCACCUAAAAAUUUCAUAAAAAAAUUAAAUUUGUAGGAGGGGUAGAAUUAUGUAACAAAGGUCAAAAGGUCAAAUGCAAUCAGAUAAUAACUGCAUUCUUUGAAACAACAGAGGAUUGAGCAUCA
B13: chr8:42881778:42881779:+_ENSG00000168172_ENST00000307602|hu_hu|FALSE|FALSE (ssRNA)
RNA: GGGAGUUCUACAGUCCGACGAUCCUGAAGUUAGGGGCAAUCUGCAGGUUUGUGUUUCAGGAGGCAGGCAAACCAAAGGUAAGAACAUCUUCUGAUUAACUGUAAGAUGGGAUAAUUUUUAUGAAUACAACUUCAGAAAGCAUCCAACAGAGGAUUGAGCAUCA
B14: chr5:135513207:135513208:+_ENSG00000113658_ENST00000545279|hu_hu|FALSE|FALSE (ssRNA)
RNA: GGGAGUUCUACAGUCCGACGAUCAAUGUAAGCUCACAGUAUCUGUACUCAAAGUUUCUCUAAAAUUAAAACAAGUCCACUAACAAUAUAAUUGAAAAGAAUACUUCUGCAUUAUGAAACAGAAGAUAUGGGGUUCAGAGGGGACAACAGAGGAUUGAGCAUCA
B15: chr1:109605286:109605287:-_ENSG00000197780_ENST00000461096|hu_mus|hu_hu_hu_mus_True|88_108 (ssRNA)
RNA: GGGAGUUCUACAGUCCGACGAUCAAGAACAAUAACAACAUUCAGUAUACUUAAAUCAUGCAAUUAUCCUUAUUAUAAGCUAAGCAGAAUAAUAAUUUAAUACCGUAAGUGAACUACACACAAAGCCUGAACCGCGAAAAUGGUCAACAGAGGAUUGAGCAUCA
B16: 58873449_58873569_2464_3pUTR_ENSMUSG00000025092_ENSMUST00000066285|mouse|control|control (ssRNA)
RNA: GGGAGUUCUACAGUCCGACGAUCAUCCAAGAUCAUUUUAAAAGACCUCCAAUGAAUGUUUCCCCCACCCUACCCUGCCCCCGGCACAGAGUGGGCGUCCUAAGCCUUCCCUUUCAGAGCCCUCUUCCAAGCAGGCUGCACCCACAACAGAGGAUUGAGCAUCA
B17: chr10:115881139:115881140:-_ENSG00000165813_ENST00000369287|hu_hu|FALSE|FALSE (ssRNA)
RNA: GGGAGUUCUACAGUCCGACGAUCAUAAAAAUAUUUUCACCAGGGUAGCAUAUAUAACAACAUUUACAUUAUUAAGGAUUCUAUUUUUUUCUUUUACUGAUAAAUCUUGGUUUAAAUUUGCAUGUAACAAUUUUUAGAAAAUAACAACAGAGGAUUGAGCAUCA
B18: chr11:21040623:21040624:+_ENSMUSG00000020134_ENSMUST00000093290|mus_mus|motif|central (ssRNA)
RNA: GGGAGUUCUACAGUCCGACGAUCAAUGUGCACGGUGCUAGGCUUCACCCCAUUUGCCUUAGGUCUUUUAAACAAAGCAAACCGGCUUUUCCUCCUUCCUCUAUCACCGUUUGGGAGAGAUCCAUUAUAUCCUAAGACAAUGAGCAACAGAGGAUUGAGCAUCA
B19: chr7:75932113:75932114:+_ENSG00000106211_ENST00000248553|hu_hu|hu_hu_hu_mus_False|8_18 (ssRNA)
RNA: GGGAGUUCUACAGUCCGACGAUCCUGCGACCACUCAUCGGGCAACCGGGGCACCCCGAAAGCUUGAUCGAAGAGGCGGCUGUGUGCAGGGUACCAGUCCCGGAAUGGUUCCCAGCUGCCCCGCAGGAGCGAGAAGGAGGGCACCAACAGAGGAUUGAGCAUCA
B20: 171752885_171753005_485_CDS_ENSG00000010165_ENST00000361735|human|control|control (ssRNA)
RNA: GGGAGUUCUACAGUCCGACGAUCGGUGGCAUUACAUUCCUUCAUUUGCUUGAUGACAACCUCACUGAUGUCGAUGUUCACUAUAUCCCGAUAGCCCACAUCAUACAGUUGCUCACUCAGUUCUGAGUUGCCACACCCAAUCACCAACAGAGGAUUGAGCAUCA
B21: 59346998_59352246_650_CDS_ENSG00000215114_ENST00000399598|human|control|control (ssRNA)
RNA: GGGAGUUCUACAGUCCGACGAUCAUCCAAAUUCACUUGGCCACCAUGAACAAGGCGCUGAAGCUCCAGGGGAAUCUCUCCUCUCUUAACAGACUCCAGAAAUUGAGCAUUUGUUGGUUCAUUGUAAGGUCUCAAUUCUCCAUCCAACAGAGGAUUGAGCAUCA
B22: 244175_244709_261_3pUTR_ENSG00000185627_ENST00000382671|human|control|control (ssRNA)
RNA: GGGAGUUCUACAGUCCGACGAUCUUACACAGGAUCACUGCCUCAUCACUACUUUUCACCUUCUCACGAGUCUUUUCCAGAAAAGUAAGAGCCACAUUAGGAUCAGUCAUCUGUCUAACUACAUGAAGAAUGAUUUCCACGAGGCAACAGAGGAUUGAGCAUCA

Whole data set: some 24,000 sequences, median “enrichment r” near 0.99, cut for the highest 2% near 3.7. This excerpt belongs to a sample that is enriched for the highest values.

This assay has as its target T1, UNK ZnF1-3 (human, UniProt Q9C0B0 31-174).
T1 sequence: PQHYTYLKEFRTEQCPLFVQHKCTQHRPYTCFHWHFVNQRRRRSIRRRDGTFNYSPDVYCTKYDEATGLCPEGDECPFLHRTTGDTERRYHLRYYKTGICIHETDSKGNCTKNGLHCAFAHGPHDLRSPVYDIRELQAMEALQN
As to the kind of experiment: nsRBNS (natural sequence RNA bind-n-seq); RBNS binding buffer (assumed for nsRBNS): 25 mM Tris pH 7.5, 150 mM KCl, 3 mM MgCl2, 0.01% Triton X-100, 500 ug/ml BSA, 20 U/ml SUPERase-In, 4 C; UNK is unkempt and MSI1 is Musashi-1; names of the RNAs are library labels; protein concentration not given here; high values mean tight binding.
In turn, B1 showed a binding signal of 1.36 enrichment R. Regarding B2, the binding signal stood at 0.794 enrichment R. For the molecule B3, the binding signal was found to be 0.98 enrichment R.

B4 returned a binding signal of 0.289 enrichment R. B5 showed a binding signal of 1.69 enrichment R. Take B6: the binding signal is 0.934 enrichment R. B7 yielded a binding signal of 1.16 enrichment R. As to B8, the binding signal is 1.03 enrichment R. B9 showed a binding signal of 1.3 enrichment R. As to B10, the binding signal was found to be 1.66 enrichment R. Then B11, with 5.18 enrichment R. Take B12: the binding signal worked out at 4.1 enrichment R. B13 returned a binding signal of 3.56 enrichment R.

Molecule B14 returned a binding signal of 1.67 enrichment R.

Regarding B15, the binding signal turned out to be 0.813 enrichment R. In turn, B16 registered a binding signal of 5.4 enrichment R.

The molecule B17 had a binding signal of 3.75 enrichment R. B18 displayed a binding signal of 0.75 enrichment R. The result for B19 reads 1.07 enrichment R. Then B20, with 0.654 enrichment R; and B21, with 1.23 enrichment R; and B22, with 1.47 enrichment R.

The values are drawn from article PMC12136788.
